Source: PubChem
KB-3-1 cytotox: qHTS assay for MDR1-selective chemotherapeutics: Primary screen using the parental adenocarcinoma cell KB-3-1 | KB-3-1 viability, CellTiter-Glo ATP luminescence, 72 h | AID 1347075, 2019 | 400,000 tested, 1.4% active | Potency, µM (top dose mostly 46.1 µM), actives largely listed as cytotoxic; further: nearly all actives have a fitted effect of over 60% in size
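Parental KB-3-1 viability, qHTS format: 72 h compound exposure, 37 °C; CellTiter-Glo; media-only wells and DMSO plates as controls; concentration-effect fits on corrected data.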
MCF10A rereplic: A quantitative high throughput screen for small molecules that induce DNA re-replication in MCF 10a normal breast cells | Potency, µM (highest dose often 46.1 µM), actives largely listed as activators | 350,000 tested, 2.9% active | MCF 10A DNA re-replication, Hoechst nuclear intensity, 48 h; further: nearly all actives have a fitted effect of over 50% in size
Gal4-VP16 FLuc: VP16 counterscreen qHTS for inhibitors of ROR gamma transcriptional activity | Potency, µM (top dose mostly 53.6 µM), hits mostly inhibitors | AID 2546, 2010 | Drosophila S2 Gal4-VP16 UAS-luciferase, luminescence, 20 h | 310,000 tested, 3.5% active;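 further: Gal4-VP16 expression switched on by copper sulfate through the metallothionein promoter; nearly all actives have a fitted effect of over 50% in size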
RORgamma inh: qHTS for inhibitors of ROR gamma transcriptional activity; Nuclear receptor ROR-gamma (Mus musculus), P51450; Drosophila S2 Gal4-RORgamma UAS-luciferase reporter, 20 h; Potency, µM (highest dose often 53.6 µM), actives largely listed as inhibitors; 310,000 tested, 5.4% active; further: nearly all actives have a fitted effect of over 60% in size
Target sequence (P51450 whole entry, looked up, the tested form may be a part): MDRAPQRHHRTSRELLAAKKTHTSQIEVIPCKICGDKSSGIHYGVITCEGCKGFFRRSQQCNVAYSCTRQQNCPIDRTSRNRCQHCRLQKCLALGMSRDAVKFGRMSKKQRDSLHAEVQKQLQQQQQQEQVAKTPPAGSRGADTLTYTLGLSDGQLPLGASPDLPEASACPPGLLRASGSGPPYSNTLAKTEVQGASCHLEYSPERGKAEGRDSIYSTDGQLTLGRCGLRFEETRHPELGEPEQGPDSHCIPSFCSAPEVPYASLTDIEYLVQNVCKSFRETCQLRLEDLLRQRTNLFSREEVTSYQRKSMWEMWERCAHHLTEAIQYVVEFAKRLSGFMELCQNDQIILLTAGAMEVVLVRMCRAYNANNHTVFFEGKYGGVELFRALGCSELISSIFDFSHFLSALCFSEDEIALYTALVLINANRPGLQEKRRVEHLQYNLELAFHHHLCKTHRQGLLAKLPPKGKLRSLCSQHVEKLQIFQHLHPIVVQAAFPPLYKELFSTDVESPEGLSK
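Luminescence from a UAS-regulated Photinus luciferase reporter in stably transfected Drosophila Schneider cells is measured; decreased signal marks ROR gamma inhibition. Fusion expression is induced by 700 uM copper sulfate for 20 hr.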
SW480 rerep: A quantitative high throughput screen for small molecules that induce DNA re-replication in SW480 colon adenocarcinoma cells | 340,000 tested, 1.8% active | SW480 DNA re-replication, Hoechst DNA content imaging, 48 h | Potency, µM (doses to about 46.1 µM), actives largely listed as activators; further: nearly all actives have a fitted effect of over 55% in size
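Quantitative HTS format with DMSO vehicle controls; 48 hr drug incubation at 37 C, then 40 min Hoechst staining and scanning imager measurement at 405 nm excitation.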
KB-V1 cytotox: qHTS assay for MDR1-selective chemotherapeutics: Primary screen using the drug-selected MDR subline cells KB-V1 | KB-V1 MDR cells viability, CellTiter-Glo, 72 h | Potency, µM (doses to about 46.1 µM), most hits filed as cytotoxic | 400,000 tested, 3.4% active | AID 1347076, 2019; further: nearly all actives have a fitted effect of over 60% in size
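In this primary screen, KB-V1 cells overexpressing P-gp are incubated with library compounds (lowest to highest concentration) for 72 h at 37 degrees C before a luminescent ATP viability read.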
A number is an active result; 0 = inactive; ? = inconclusive; - = no result given; [ ] = dose if it differs, or a comment. Shown are actives, neighbours in structure and some others; about 10% of the full set was active somewhere. The call rests on the fitted dose curve; in most records, active means well fitted curve in the direction sought with a large enough effect; inconclusive means small, poorly fitted or top-dose-only effect, or another doubt; inactive means no such curve, though single readings can be large; an effect the other way counts as inactive or inconclusive.

SMILES	KB-3-1 cytotox	MCF10A rereplic	Gal4-VP16 FLuc	RORgamma inh	SW480 rerep	KB-V1 cytotox
CCO[C@@H]1OC(C(=O)N2CCN(Cc3ccc4c(c3)OCO4)CC2)=C[C@H](c2ccc(C(F)(F)F)cc2)[C@H]1CCCO	?	0	0	0	0	25.9µM
CCOC(=O)c1c(CN2CCCCC2)n(C)c2cc(Br)c(O)cc12	0	0	0	0	0	10.3µM
O=C(CN1C(=O)c2cccc3cccc1c23)N1CCN(c2ccc(F)cc2)CC1	0	11µM	0	0	?	0
Cc1cccc(/C(N)=N/OC(=O)c2cccc3ccccc23)c1	-	-	5.62µM	1.12µM	-	-
O=S1(=O)Nc2c(ccc3cccnc23)-c2ccccc21	18µM	0	2.5µM	1.3µM	0	?
O=C(Nc1ccc(F)c(Cl)c1)c1cc(C2CCCCN2C(=O)c2cccs2)on1 (stereo unspecified)	23µM	-	-	-	-	0
O=C(Nc1nccs1)c1ccc(S(=O)(=O)NCc2cccs2)cc1	0	?	?	?	0	18.4µM
Cc1nn(Cc2c(Cl)cccc2Cl)c(C)c1NC(=O)c1cn(-c2ccccc2)nc1-c1ccccc1	8.2µM	4.5µM	?	?	8.2µM	9.2µM
O=C(NC(=C(Cl)Cl)S(=O)(=O)c1ccc(Cl)cc1)c1ccccc1	0	?	?	?	?	?
Cc1ccc(Sc2ccc(N3CCC(C(=O)Nc4ccc(Cl)cc4)CC3)nn2)cc1	0	-	-	-	-	0
Cc1ccc(CNC(=O)CN2C(=O)CSc3ccc(S(=O)(=O)N(C)C)cc32)cc1	0	-	-	-	-	0
CC(=O)c1ccc(OCCCC(=O)Nc2ccc(C)c(S(=O)(=O)N(C)C)c2)cc1	20.6µM	0	0	?	0	23.1µM
CC(C)C(c1nnnn1C1CCCC1)N(C)C1CCCCC1 (stereo unspecified)	0	0	0	0	0	18µM
Cc1ccc(NC(=O)COc2ccc(-c3nn(C)c(=O)c4ccccc34)cc2)cc1	?	-	-	-	-	0
C=CCn1cc(C(=O)NCCCOCC)c(=O)c2cc(S(=O)(=O)N(CC)CC)ccc21	0	0	0	0	0	2.9µM
COc1ccc2c(CNCc3cccs3)c(C(=O)O)n(Cc3ccccc3C)c2c1	0	-	-	-	-	0
Cc1ccc(C)c(-n2ccnc2SCC(=O)c2c(N)n(C3CC3)c(=O)[nH]c2=O)c1	0	0	-	-	18.4µM	0
COc1ccccc1C#Cc1cnc2c(c1)C(=O)N([C@H](C)CO)C[C@@H](C)[C@@H](CN(C)C(=O)c1ccc3c(c1)OCO3)O2	0	-	-	-	-	0
COc1ccc(N2CCN(C(=O)CN3CCN(c4nc(-c5ccc(F)cc5)cs4)CC3)CC2)cc1	23.1µM	?	0	?	?	?
CCOc1ccc2nc(NC(=O)c3ccoc3C)sc2c1	10µM	0	11µM	?	0[9.22 µM]	8.2µM
Cn1cccc1Cc1nnc(SCC(=O)N2CCN(c3ccccc3)CC2)n1-c1ccc(F)cc1	0	0	0	0	0	12µM
CC1(C(=O)Nc2ccccc2F)CCN1C(=O)Cc1cc(F)ccc1F (stereo unspecified)	0	-	-	-	-	0
CN(C)S(=O)(=O)Oc1cccc(C(=O)Nc2ccc(Cl)cc2)c1	9.2µM	?	0	?	0	0
COC(=O)c1sccc1NC(=O)Nc1ccc(F)cc1	0	0	0	?	0	0
CCN(CC)S(=O)(=O)c1ccc(N2CCOCC2)c(NC(=O)c2ccccc2)c1	0	0	0	0	0	?
SMILES	KB-3-1 cytotox	MCF10A rereplic	Gal4-VP16 FLuc	RORgamma inh	SW480 rerep	KB-V1 cytotox
Cc1cc(=O)[nH]c2ccccc12	0	0	0	0	0	?
COC(=O)C1(Cc2ccc3c(c2)CCC3)Cc2ccc3c(c2C1=O)CCC3 (stereo unspecified)	5.8µM	9.2µM	-	-	?	4.61µM
S=c1[nH]nc(C2CCCCC2)n1/N=C/c1ccc(Br)s1	0	18.4µM	3.98µM	1.12µM	?	0
Cc1ccc(/C=N/NC(=O)C[n+]2ccccc2)s1	0	0	0	0	0	0
Cn1c(=O)c(C(=O)COC(=O)c2cc(C(F)(F)F)nc3c(C(F)(F)F)cccc23)c(N)n(Cc2ccccc2)c1=O	-	-	0	0	-	-
NCC(c1ccccc1)(c1ccccc1)c1ccccc1	?	0	0	0	?	21µM
COCCn1c(=O)c(-c2cccc(C#N)c2)nc2cnc(N3CCNCC3)nc21	-	-	0	0	-	-
CCn1cc(C(=O)NCCc2ccc(Cl)cc2)c(=O)c2cc(S(=O)(=O)N3CCOCC3)ccc21	?	-	-	-	-	0
CC(C)CCNC(=O)CN(C(=O)Cn1nnc(-c2ccccc2F)n1)c1cccc2c1CCCC2	0	0	0	0	0	0
N=c1nc(N)nc2n1NC(c1ccc(F)cc1)=CS2	0	?	?	0	0	1.3µM
CCOC(=O)N1CCN(Cc2nc3cc([N+](=O)[O-])ccc3n2C(C)C)CC1	0	-	-	-	-	?
CCOCCCNC(=O)c1c(NC(=O)c2cc(=O)c3ccccc3o2)sc2c1CCC2	0	-	-	-	-	0
COc1cc(-c2noc(-c3ccc(NCC4CCCO4)c([N+](=O)[O-])c3)n2)cc(OC)c1OC (stereo unspecified)	0	-	-	-	-	0
COc1cccc2c1C(=O)/C(=C\c1ccc(N(C)C)cc1)C2	0	-	-	-	-	?
O=C(OCC(=O)N1CCCCCC1)c1ccc(S(=O)(=O)N2CCOCC2)cc1	0	0	0	0	0	0
Cc1nc2c(-c3ccc(Cl)cc3)cnn2c(N)c1-c1ccc(F)cc1	0	0	0	0	0	0
Cc1ccc(N(Cc2ccc(C(=O)NCCSc3ccccn3)cc2)S(C)(=O)=O)cc1C	0	0	0	0	0	21µM
COc1ccc2c(c1)c1ccc3c(c1n2C)C(=O)C=CC3=O	0	?	12.6µM	22.4µM	0	0
COc1cccc(N/C=C/C(=O)c2ccc(Cl)cc2)c1	0	?	13µM	10µM	0	0
O=C(CCCC(=O)N/N=C\c1ccccn1)N/N=C\c1ccccn1	0	0	0	0	0	0
COc1ccccc1CN1CCN(C2CCN(C(=O)NC(C)C)CC2)C(=O)C1=O	0	-	-	-	-	?
CCC(=O)N1CCc2cc(Br)cc(S(=O)(=O)N3CCCC(C(=O)Nc4cccc(Cl)c4C)C3)c21 (stereo unspecified)	0	-	-	-	-	0
